# Measurements: the supplement of paper PMC11001985
# Compound: C#CCNC(=O)CCSSCCC(=O)NCCc1ccc(C=O)c(C=O)c1
# Experiment: lysine labeling ratio R10:1 (500 µM / 50 µM probe), SILAC-ABPP in living cells; higher = lower intrinsic lysine reactivity toward the probe, active = 2 or less
# Details: HeLa; probe concentrations 500 vs 50 µM
# Summary of the method: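 In PBS at room temperature, living HeLa cells grown with SILAC light or heavy labels were treated with 50 µM or 500 µM of an alkyne-tagged, disulfide-linked lysine probe, with label swaps in both directions. Analysis was by LC-MS/MS on a TIMS-TOF Pro after click to biotin-azide, neutravidin capture and DTT release. For each lysine, R is the median across forward and reverse replicates of the filtered median high-probe/low-probe MS1 peptide ratio, capped at 20.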
# UniProt Q15149, sequence (Q15149 whole entry): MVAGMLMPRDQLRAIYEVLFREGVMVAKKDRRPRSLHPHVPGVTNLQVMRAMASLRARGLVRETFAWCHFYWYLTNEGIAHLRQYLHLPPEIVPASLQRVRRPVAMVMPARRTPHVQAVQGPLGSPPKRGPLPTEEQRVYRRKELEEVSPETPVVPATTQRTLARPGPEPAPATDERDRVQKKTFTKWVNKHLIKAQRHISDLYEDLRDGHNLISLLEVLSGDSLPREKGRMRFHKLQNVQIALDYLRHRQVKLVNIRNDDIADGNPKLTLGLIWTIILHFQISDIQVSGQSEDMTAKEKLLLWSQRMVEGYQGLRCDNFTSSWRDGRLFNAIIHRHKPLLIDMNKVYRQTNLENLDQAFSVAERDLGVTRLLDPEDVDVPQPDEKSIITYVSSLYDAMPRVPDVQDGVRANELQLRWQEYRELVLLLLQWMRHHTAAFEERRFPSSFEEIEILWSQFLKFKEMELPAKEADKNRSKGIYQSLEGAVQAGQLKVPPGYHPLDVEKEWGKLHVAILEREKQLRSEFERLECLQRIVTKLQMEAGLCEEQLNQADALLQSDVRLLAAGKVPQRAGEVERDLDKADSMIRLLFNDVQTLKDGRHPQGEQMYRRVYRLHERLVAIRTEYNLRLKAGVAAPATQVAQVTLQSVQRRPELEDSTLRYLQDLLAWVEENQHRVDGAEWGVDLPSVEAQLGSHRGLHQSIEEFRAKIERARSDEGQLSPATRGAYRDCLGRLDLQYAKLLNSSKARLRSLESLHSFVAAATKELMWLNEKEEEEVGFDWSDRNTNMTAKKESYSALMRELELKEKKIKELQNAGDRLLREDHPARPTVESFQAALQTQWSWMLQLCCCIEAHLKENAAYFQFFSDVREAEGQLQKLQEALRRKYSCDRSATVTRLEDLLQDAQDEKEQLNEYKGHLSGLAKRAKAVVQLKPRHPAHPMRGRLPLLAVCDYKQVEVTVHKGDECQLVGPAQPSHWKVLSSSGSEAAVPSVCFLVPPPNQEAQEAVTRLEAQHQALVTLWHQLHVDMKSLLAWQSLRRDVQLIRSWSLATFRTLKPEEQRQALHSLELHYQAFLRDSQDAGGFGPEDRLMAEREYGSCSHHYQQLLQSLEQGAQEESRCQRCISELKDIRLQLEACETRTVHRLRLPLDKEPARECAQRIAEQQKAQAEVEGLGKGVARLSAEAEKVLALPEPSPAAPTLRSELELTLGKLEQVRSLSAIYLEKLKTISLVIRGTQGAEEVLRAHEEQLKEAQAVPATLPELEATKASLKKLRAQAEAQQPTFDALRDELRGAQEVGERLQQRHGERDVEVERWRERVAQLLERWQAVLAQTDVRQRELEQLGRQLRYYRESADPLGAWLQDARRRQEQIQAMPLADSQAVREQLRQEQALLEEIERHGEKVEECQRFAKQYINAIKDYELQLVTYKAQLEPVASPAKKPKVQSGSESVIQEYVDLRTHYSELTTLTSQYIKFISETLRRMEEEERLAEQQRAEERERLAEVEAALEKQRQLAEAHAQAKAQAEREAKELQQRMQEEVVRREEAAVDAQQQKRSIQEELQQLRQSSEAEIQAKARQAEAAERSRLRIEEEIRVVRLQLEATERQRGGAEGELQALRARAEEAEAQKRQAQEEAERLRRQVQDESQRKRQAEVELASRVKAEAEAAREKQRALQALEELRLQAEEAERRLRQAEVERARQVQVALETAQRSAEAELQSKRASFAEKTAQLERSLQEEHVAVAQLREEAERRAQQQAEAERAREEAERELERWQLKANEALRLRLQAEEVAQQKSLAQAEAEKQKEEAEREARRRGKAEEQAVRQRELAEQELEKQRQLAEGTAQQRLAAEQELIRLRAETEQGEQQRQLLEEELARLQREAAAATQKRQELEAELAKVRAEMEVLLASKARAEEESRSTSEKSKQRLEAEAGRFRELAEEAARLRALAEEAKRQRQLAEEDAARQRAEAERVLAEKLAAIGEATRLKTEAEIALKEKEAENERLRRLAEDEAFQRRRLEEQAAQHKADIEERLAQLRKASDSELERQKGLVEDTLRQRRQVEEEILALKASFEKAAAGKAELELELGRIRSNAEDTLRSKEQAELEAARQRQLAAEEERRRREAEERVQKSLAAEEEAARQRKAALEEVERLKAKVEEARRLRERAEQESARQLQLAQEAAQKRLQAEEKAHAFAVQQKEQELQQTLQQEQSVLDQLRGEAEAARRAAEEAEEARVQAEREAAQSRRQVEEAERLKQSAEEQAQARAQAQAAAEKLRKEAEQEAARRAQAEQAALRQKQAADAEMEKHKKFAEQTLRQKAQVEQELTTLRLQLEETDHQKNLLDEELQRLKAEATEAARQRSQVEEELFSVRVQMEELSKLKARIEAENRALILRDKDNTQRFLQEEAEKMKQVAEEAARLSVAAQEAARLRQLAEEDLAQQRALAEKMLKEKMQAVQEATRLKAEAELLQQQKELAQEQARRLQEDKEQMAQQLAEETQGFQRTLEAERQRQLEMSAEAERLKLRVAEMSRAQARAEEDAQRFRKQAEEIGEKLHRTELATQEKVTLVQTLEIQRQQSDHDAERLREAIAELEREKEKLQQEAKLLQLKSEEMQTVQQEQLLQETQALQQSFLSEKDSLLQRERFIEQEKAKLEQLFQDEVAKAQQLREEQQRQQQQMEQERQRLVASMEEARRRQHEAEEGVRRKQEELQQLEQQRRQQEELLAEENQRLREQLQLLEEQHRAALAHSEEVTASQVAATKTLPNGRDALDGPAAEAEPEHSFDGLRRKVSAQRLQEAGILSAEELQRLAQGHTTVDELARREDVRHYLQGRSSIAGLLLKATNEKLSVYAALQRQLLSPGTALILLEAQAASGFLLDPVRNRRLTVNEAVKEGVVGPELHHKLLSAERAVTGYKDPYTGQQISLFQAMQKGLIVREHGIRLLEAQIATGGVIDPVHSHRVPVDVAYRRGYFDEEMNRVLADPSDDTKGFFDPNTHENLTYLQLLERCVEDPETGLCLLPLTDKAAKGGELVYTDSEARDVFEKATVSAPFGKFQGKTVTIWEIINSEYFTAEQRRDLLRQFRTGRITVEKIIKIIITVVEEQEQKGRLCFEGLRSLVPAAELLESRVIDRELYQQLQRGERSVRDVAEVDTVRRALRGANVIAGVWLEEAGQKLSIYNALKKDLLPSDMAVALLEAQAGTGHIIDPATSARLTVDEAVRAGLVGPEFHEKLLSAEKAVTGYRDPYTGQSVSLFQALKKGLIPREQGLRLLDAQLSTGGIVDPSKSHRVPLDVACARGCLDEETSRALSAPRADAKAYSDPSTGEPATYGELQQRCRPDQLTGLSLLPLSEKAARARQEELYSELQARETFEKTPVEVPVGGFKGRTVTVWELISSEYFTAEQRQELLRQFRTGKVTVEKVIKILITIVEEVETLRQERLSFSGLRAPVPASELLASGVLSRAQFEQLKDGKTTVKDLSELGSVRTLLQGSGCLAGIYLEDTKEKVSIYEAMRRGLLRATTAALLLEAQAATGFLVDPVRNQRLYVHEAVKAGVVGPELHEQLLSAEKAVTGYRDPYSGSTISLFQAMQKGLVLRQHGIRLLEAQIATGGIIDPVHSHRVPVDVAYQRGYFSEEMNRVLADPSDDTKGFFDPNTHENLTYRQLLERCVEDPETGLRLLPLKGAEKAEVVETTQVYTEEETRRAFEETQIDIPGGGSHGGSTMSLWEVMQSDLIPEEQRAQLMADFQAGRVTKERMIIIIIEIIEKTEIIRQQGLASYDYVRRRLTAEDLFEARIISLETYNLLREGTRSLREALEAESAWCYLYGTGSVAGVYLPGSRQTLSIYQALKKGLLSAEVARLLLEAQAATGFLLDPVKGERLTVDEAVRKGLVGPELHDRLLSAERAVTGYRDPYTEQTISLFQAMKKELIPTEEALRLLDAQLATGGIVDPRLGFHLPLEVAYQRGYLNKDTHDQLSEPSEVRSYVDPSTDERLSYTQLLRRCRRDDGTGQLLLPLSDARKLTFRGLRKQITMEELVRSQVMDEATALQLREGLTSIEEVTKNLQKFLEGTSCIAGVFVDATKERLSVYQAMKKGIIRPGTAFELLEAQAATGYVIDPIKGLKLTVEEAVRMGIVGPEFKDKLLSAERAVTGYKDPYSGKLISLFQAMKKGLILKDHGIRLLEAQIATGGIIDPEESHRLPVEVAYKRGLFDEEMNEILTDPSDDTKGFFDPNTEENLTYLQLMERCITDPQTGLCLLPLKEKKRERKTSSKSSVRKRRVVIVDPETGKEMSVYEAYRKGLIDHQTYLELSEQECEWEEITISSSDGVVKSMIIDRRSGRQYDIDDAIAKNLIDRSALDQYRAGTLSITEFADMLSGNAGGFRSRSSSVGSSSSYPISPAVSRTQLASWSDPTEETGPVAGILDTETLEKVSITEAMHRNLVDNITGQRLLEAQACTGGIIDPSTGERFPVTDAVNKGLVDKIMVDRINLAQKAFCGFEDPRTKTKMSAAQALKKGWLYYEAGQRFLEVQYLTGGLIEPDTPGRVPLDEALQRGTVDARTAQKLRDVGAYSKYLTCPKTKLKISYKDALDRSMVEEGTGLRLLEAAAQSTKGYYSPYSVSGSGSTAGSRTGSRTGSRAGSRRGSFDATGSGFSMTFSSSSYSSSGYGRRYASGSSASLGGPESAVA
# UniProt Q13501, sequence (Q13501 whole entry): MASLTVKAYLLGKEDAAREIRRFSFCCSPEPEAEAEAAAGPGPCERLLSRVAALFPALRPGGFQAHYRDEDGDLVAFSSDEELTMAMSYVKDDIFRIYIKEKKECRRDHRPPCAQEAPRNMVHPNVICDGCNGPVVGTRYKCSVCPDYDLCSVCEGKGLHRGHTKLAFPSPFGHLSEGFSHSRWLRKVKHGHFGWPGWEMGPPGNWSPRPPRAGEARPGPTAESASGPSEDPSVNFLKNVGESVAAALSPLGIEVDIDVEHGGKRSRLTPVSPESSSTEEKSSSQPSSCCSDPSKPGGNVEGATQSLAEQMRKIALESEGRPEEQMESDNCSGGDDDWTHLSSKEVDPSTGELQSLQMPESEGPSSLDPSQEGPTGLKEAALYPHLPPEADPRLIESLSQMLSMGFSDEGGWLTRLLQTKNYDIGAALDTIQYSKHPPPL
row,Target,lysine labeling ratio R10:1
1,SFN (lysine site: K77) (UniProt P31947),3.35 (inactive)
2,BPTF (lysine site: K604) (UniProt Q12830),8.91 (inactive)
3,PLOD3 (lysine site: K89) (UniProt O60568),5.28 (inactive)
4,SPTAN1 (lysine site: K241) (UniProt Q13813),7.04 (inactive)
5,UniProt Q9UKX5 (lysine site: K150),2.51 (inactive)
6,UniProt Q9BSJ8 (lysine site: K197),5.31 (inactive)
7,DIABLO (lysine site: K219) (UniProt Q9NR28),1.92 (active)
8,SPTBN1 (lysine site: K1913) (UniProt Q01082),4.33 (inactive)
9,DDX5 (lysine site: K264) (UniProt P17844),7.01 (inactive)
10,HNRNPU (lysine site: K31) (UniProt Q00839),1.72 (active)
11,EPHB4 (lysine site: K486) (UniProt P54760),4.21 (inactive)
12,HGS (lysine site: K551) (UniProt O14964),0.818 (active)
13,UniProt P62269 (lysine site: K137),3.21 (inactive)
14,SQSTM1 (lysine site: K13) (UniProt Q13501),7.96 (inactive)
15,ARL6IP5 (lysine site: K31) (UniProt O75915),0.953 (active)
16,UniProt Q15149 (lysine site: K4270),0.968 (active)
17,RPS19 (lysine site: K115) (UniProt P39019),1.86 (active)
18,MYH9 (lysine site: K1492) (UniProt P35579),2.92 (inactive)
19,YWHAQ (lysine site: K85) (UniProt P27348),4.79 (inactive)
20,CD109 (lysine site: K471) (UniProt Q6YHK3),2.01 (inactive)
21,MAN1B1 (lysine site: K354) (UniProt Q9UKM7),2.81 (inactive)
22,FKBP4 (lysine site: K274) (UniProt Q02790),2.78 (inactive)
23,SURF4 (lysine site: K154) (UniProt O15260),4.16 (inactive)
24,TKT (lysine site: K314) (UniProt P29401),5.08 (inactive)
25,UniProt Q15149 (lysine site: K1150),3.29 (inactive)
26,UniProt Q6NZI2 (lysine site: K299),4.52 (inactive)
27,HNRNPA1 (lysine site: K166) (UniProt P09651),7.94 (inactive)

row,Target,lysine labeling ratio R10:1
1,CCT3 (lysine site: K381) (UniProt P49368),2.81 (inactive)
2,FRAS1 (lysine site: K2523) (UniProt Q86XX4),2.03 (inactive)
3,MCAM (lysine site: K134) (UniProt P43121),3.83 (inactive)
4,UniProt P60709 (lysine site: K18),4.98 (inactive)
5,UniProt O95084 (lysine site: K331),4.02 (inactive)
6,KRAS (lysine site: K128) (UniProt P01116),1.02 (active)
7,UniProt P83731 (lysine site: K97),1.9 (active)
8,UniProt P62273 (lysine site: K33),1.51 (active)
9,SCFD1 (lysine site: K572) (UniProt Q8WVM8),2.58 (inactive)
10,NPR3 (lysine site: K127) (UniProt P17342),4.43 (inactive)
11,CLPTM1 (lysine site: K224) (UniProt O96005),1.69 (active)
12,UniProt Q15149 (lysine site: K3887),3.96 (inactive)
13,ITGAV (lysine site: K889) (UniProt P06756),1.08 (active)
14,ROBO1 (lysine site: K224) (UniProt Q9Y6N7),0.52 (active)
15,AK2 (lysine site: K28) (UniProt P54819),10.2 (inactive)
16,UniProt P61106 (lysine site: K193),3.57 (inactive)
17,ROR2 (lysine site: K113) (UniProt Q01974),6.49 (inactive)
18,UniProt P62913 (lysine site: K159),2.96 (inactive)
19,ANPEP (lysine site: K836) (UniProt P15144),0.79 (active)
20,UniProt P46781 (lysine site: K155),2.28 (inactive)
21,B4GAT1 (lysine site: K60) (UniProt O43505),7.79 (inactive)
22,TIMM8B (lysine site: K80) (UniProt Q9Y5J9),1.18 (active)
23,THBS1 (lysine site: K50) (UniProt P07996),4.26 (inactive)
24,HSPG2 (lysine site: K3155) (UniProt P98160),1.37 (active)
25,TF (lysine site: K134) (UniProt P02787),2.36 (inactive)
26,UniProt Q15149 (lysine site: K1659),6.06 (inactive)
27,ITGAV (lysine site: K514) (UniProt P06756),0.678 (active)

row,Target,lysine labeling ratio R10:1
1,ATAD3B (lysine site: K183) (UniProt Q5T9A4),1.8 (active)
2,PLXNA1 (lysine site: K868) (UniProt Q9UIW2),1.37 (active)
3,UniProt Q15149 (lysine site: K2142),3.4 (inactive)
4,HSP90B1 (lysine site: K547) (UniProt P14625),3.04 (inactive)
5,PPIA (lysine site: K31) (UniProt P62937),3.16 (inactive)
6,MYH9 (lysine site: K1862) (UniProt P35579),2.81 (inactive)
7,EEF2 (lysine site: K42) (UniProt P13639),1.82 (active)
8,IGF2R (lysine site: K527) (UniProt P11717),2.81 (inactive)
9,EEF2 (lysine site: K407) (UniProt P13639),1.45 (active)
10,ACIN1 (lysine site: K143) (UniProt Q9UKV3),0.535 (active)
11,VAMP8 (lysine site: K64) (UniProt Q9BV40),2.52 (inactive)
12,LAMA5 (lysine site: K113) (UniProt O15230),4.71 (inactive)
13,SPTAN1 (lysine site: K2195) (UniProt Q13813),1.91 (active)
14,STMN1 (lysine site: K53) (UniProt P16949),1.68 (active)
15,SPTBN1 (lysine site: K932) (UniProt Q01082),3.29 (inactive)
16,DYNC1H1 (lysine site: K2286) (UniProt Q14204),1.93 (active)
17,S100A4 (lysine site: K48) (UniProt P26447),5.05 (inactive)
18,NRP1 (lysine site: K534) (UniProt O14786),2.17 (inactive)
19,UniProt P02533 (lysine site: K251),5.36 (inactive)
20,NRP1 (lysine site: K538) (UniProt O14786),2.73 (inactive)
21,HNRNPU (lysine site: K697) (UniProt Q00839),0.915 (active)
22,MSN (lysine site: K458) (UniProt P26038),1.55 (active)
23,UniProt Q15149 (lysine site: K567),14.2 (inactive)
24,PSMA1 (lysine site: K115) (UniProt P25786),4.28 (inactive)
25,UniProt Q15149 (lysine site: K630),7.1 (inactive)
26,CDCP1 (lysine site: K592) (UniProt Q9H5V8),3.49 (inactive)
